Out of some 5,500 compounds screened, about 2,000 (36%) were called active. Roughly 18% stayed inconclusive and do not appear here. Rule as the data show it: active = normalized growth mostly below about 0.91 (no sharp cut-off); inconclusive = no clear call, values can overlap the other calls; inactive = mostly above about 0.92. The list shows a part of the results.
Assay: chemical genetic growth profiling, strain panel (AID 1159580);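 also: tested at 20 µM; growth read once vehicle control cultures reached saturation at 30 °C; 1 = growth at the plate median or of vehicle wells; lower values mean less growth of the strain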
Conditions: S. cerevisiae deletion strains, growth OD

Measured: normalized growth

NC(=O)C(c1ccccc1)(c1ccccc1)C1CCN(CCc2ccc3c(c2)CCO3)C1 (stereo not given)
inactive: locus YAL021C, strain ccr4, active compounds read low 1.01 | locus YAL026C, strain drs2, active compounds read low 1.02 | locus YAL030W, strain snc1, active compounds read low 1.03 | locus YBL061C, strain skt5, active compounds read low 1.01 | locus YBR009C, strain hhf1, active compounds read low 1.04 | locus YBR023C, strain chs3, active compounds read low 1.02 | locus YBR171W, strain sec66, active compounds read low 1.04 | locus YBR231C, strain swc5, active compounds read low 0.976 | locus YBR279W, strain paf1, active compounds read low 1.02 | locus YCL011C, strain gbp2, active compounds read low 1.03 | locus YCL016C, strain dcc1, active compounds read low 1.03 | locus YCL061C, strain MRC1, active compounds read low 1.02 | locus YCL069W, strain vba3, active compounds read low 1.02 | locus YCR088W, strain abp1, active compounds read low 1.02 | locus YDL005C, strain med2, active compounds read low 1.02 | locus YDL040C, strain nat1, active compounds read low 1.03 | locus YDR001C, strain nth1, active compounds read low 1.02 | locus YDR069C, strain doa4, active compounds read low 1.04 | locus YDR137W, strain rgp1, active compounds read low 1.1 | locus YDR159W, strain sac3, active compounds read low 1.03 | locus YDR195W, strain ref2 1.04 | locus YDR297W, strain sur2, active compounds read low 1.02 | locus YDR334W, strain swr1, active compounds read low 1.03 | locus YDR335W, strain msn5, active compounds read low 1.01 | locus YDR392W, strain spt3, active compounds read low 0.996 | locus YEL003W, strain gim4, active compounds read low 1.03 | locus YEL037C, strain rad23, active compounds read low 1.02 | locus YEL061C, strain CIN8 (second series), active compounds read low 1.01 | locus YER015W, strain faa2, active compounds read low 1.02 | locus YER016W, strain bim1, active compounds read low 1.04 | locus YER111C, strain swi4, active compounds read low 1.02 | locus YER155C, strain BEM2 (second series), active compounds read low 1.04 | locus YFR010W, strain ubp6, active compounds read low 1.02 | locus YGL167C, strain pmr1, active compounds read low 1.02 | locus YGL173C, strain kem1, active compounds read low 1.02 | locus YGL227W, strain vid30, active compounds read low 1.01 | locus YGL240W, strain doc1, active compounds read low 1.01 | locus YGL253W, strain hxk2, active compounds read low 1.02 | locus YHR013C, strain ard1, active compounds read low 1.01 | locus YHR027C, strain rpn1, active compounds read low 1.03 | locus YHR030C, strain SLT2, active compounds read low 1.05 | locus YHR079C, strain IRE1, active compounds read low 1.05 | locus YHR142W, strain chs7, active compounds read low 1 | locus YJL092W, strain hpr5, active compounds read low 1.01 | locus YJL095W, strain BCK1 (second series), active compounds read low 1.03 | locus YJL095W, strain BCK1, active compounds read low 0.986 | locus YJL115W, strain asf1, active compounds read low 1.02 | locus YJL129C, strain trk1, active compounds read low 0.999 | locus YJL154C, strain vps35, active compounds read low 1.03 | locus YJL164C, strain tpk1, active compounds read low 1.04 | locus YJL166W, strain qcr8, active compounds read low 1.03 | locus YJL187C, strain SWE1, active compounds read low 1.02 | locus YJR066W, strain TOR1, active compounds read low 0.997 | locus YKL160W, strain elf1, active compounds read low 1.02 | locus YKR026C, strain gcn3, active compounds read low 1.02 | locus YKR091W, strain srl3, active compounds read low 1.02 | locus YLL001W, strain dnm1, active compounds read low 1.03 | locus YLL026W, active compounds read low 1.02 | locus YLL041C, strain sdh2, active compounds read low 1.03 | locus YLR027C, strain aat2, active compounds read low 1.03 | locus YLR113W, strain HOG1, active compounds read low 1.01 | locus YLR221C, strain rsa3, active compounds read low 1.02 | locus YLR258W, strain gsy2, active compounds read low 1.04 | locus YLR262C, strain YPT6 (second series), active compounds read low 1.08 | locus YLR320W, strain mms22, active compounds read low 1.01 | locus YLR342W, strain FKS1, active compounds read low 1.02 | locus YLR357W, strain rsc2, active compounds read low 0.966 | locus YLR370C, strain arc18, active compounds read low 1.01 | locus YLR384C, strain iki3, active compounds read low 1.03 | locus YML120C, strain ndi1, active compounds read low 1.01 | locus YMR058W, strain fet3, active compounds read low 1.02 | locus YMR125W, strain sto1, active compounds read low 1.01 | locus YMR129W, active compounds read low 1.02 | locus YMR205C, strain PFK2, active compounds read low 1.03 | locus YMR231W, strain pep5, active compounds read low 1.02 | locus YNL071W, strain lat1, active compounds read low 1.01 | locus YNL183C, strain NPR1, active compounds read low 0.997 | locus YNL209W, strain ssb2, active compounds read low 1.02 | locus YNL248C, strain rpa49, active compounds read low 1.03 | locus YNL322C, strain KRE1 (second series), active compounds read low 1.04 | locus YNR049C, strain mso1, active compounds read low 1.02 | locus YOR001W, strain rrp6, active compounds read low 1.03 | locus YOR070C, strain gyp1, active compounds read low 1.03 | locus YOR080W, strain dia2, active compounds read low 1.01 | locus YOR083W, strain WHI5, active compounds read low 1 | locus YOR106W, strain vam3, active compounds read low 1.01 | locus YOR231W, strain MKK1, active compounds read low 1.04 | locus YOR265W, strain rbl2, active compounds read low 1.05 | locus YOR270C, strain vph1, active compounds read low 1.02 | locus YOR290C, strain snf2, active compounds read low 1.08 | locus YPL051W, strain arl3, active compounds read low 1.04 | locus YPL078C, strain atp4, active compounds read low 1.01 | locus YPL106C, strain sse1, active compounds read low 1.05 | locus YPL240C, strain hsp82, active compounds read low 1.03 | locus YPL256C, strain CLN2, active compounds read low 1.06

Nc1c(S(=O)(=O)O)cc(Nc2ccc(Nc3nc(Cl)nc(Nc4ccc(S(=O)(=O)O)cc4)n3)c(S(=O)(=O)O)c2)c2c1C(=O)c1ccccc1C2=O
inactive: locus YAL013W, strain DEP1, active compounds read low 0.977 | locus YAL040C, strain CLN3, active compounds read low 1.09 | locus YCL061C, strain MRC1 (second series), active compounds read low 1.01 | locus YDR150W, strain NUM1, active compounds read low 1.03 | locus YDR363W, strain ESC2, active compounds read low 1.01 | locus YER002W, strain NOP16, active compounds read low 1.03 | locus YGR078C, strain PAC10, active compounds read low 1.04 | locus YMR307W, strain GAS1, active compounds read low 1.05 | locus YNL128W, strain TEP1, active compounds read low 1.03 | locus YNL175C, strain NOP13, active compounds read low 1.03 | locus YNL197C, strain WHI3, active compounds read low 1.04 | locus YNL224C, strain SQS1, active compounds read low 1.04 | locus YNL322C, strain KRE1, active compounds read low 1.01 | locus YOR083W, strain WHI5 (second series), active compounds read low 1.04 | locus YPL241C, strain CIN2, active compounds read low 1.02
